Pf Dd2 inh = qHTS Primary assay for Inhibitors of Plasmodium falciparum Dd2 growth in vitro; AID 1347417, 2020; P. falciparum Dd2 growth, SYBR Green, 72 h; 120,000 compounds, 4.3% hits; Potency, µM (highest dose often 28.9 µM), hits mostly inhibitors; active = well fitted inhibition curve with a large enough effect; note: nearly all actives have a fitted effect of over 65% in size
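Readout: SYBR Green fluorescence, 485 nm excitation, 535 nm emission, after ~16 h lysis at 37C. Before that, Dd2-infected red cells (2.5% hematocrit) grew 72 h with compound, 29 uM top final concentration.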
Hits are given with their value; i = inactive; [ ] = another dose, or the depositor's remark. This is one part of a sample in which hits are shown more often than they occur.

SMILES | Pf Dd2 inh
O=C(Nc1cc(Cl)cc(Cl)c1)N1CCCC1c1nncn1C1CCCC1 (stereo not drawn) | 11.2µM
CC(=O)N1CCc2c(sc3c2c(=O)n(Cc2ccccc2)c(=O)n3Cc2cc(C)ccc2C)C1 | i
Cc1ccc(-c2cnc([C@@H]3COCCN3Cc3cnc[nH]3)[nH]2)cc1 | i
O=C(CSc1nc2c([nH]c3ccccc32)c(=O)n1-c1ccc(F)cc1)N1CCCCC1 | i
Cc1nn(C)c2nc(-c3ccccn3)nc(NCC(c3ccco3)N(C)C)c12 (stereo not drawn) | 8.91µM
CCCS(=O)(=O)N1C[C@@H](Oc2ccccc2)C[C@H]1C(=O)NC | i
CN1CCC(NC[C@H]2COCc3nc4cccnc4n32)CC1 | i
CN(c1ccccc1)c1cc(=O)c2ccnc(N3CCOCC3)c2o1 | i
Cc1ccc2nc(CO[C@H]3CN(Cc4nccs4)C[C@H]3F)[nH]c2c1 | i
Cc1ccc(NC(=O)Cn2cnc3c(oc4ccccc43)c2=O)cc1 | i[0.594 µM]
COCCN1C(=O)[C@H]2CN(Cc3cc(F)cc(F)c3)C[C@H]2C1=O | i
CN1CCc2c([nH]c3ccccc23)C12CCN(S(=O)(=O)c1cccnc1)CC2 | 4.5µM
COc1ccccc1-c1ccc2ncc(Nc3ccc4c(c3)OCO4)n2n1 | i
COC[C@H]1CCCN1C(=O)CC[C@H]1CNC(=O)[C@@H]2[C@@H](CCN2Cc2ccc(S(C)(=O)=O)cc2)N1C | i
O=C(c1ccccc1)N1C[C@@H]2OCC(=O)N(c3ccccc3)[C@@H]2C1 | i
CNS(=O)(=O)CCNc1nc(-c2ccccn2)nc2c1c(C)nn2C | i
O=C(NC(C(=O)NCc1ccco1)C1CCN(C(=O)C2CC2)CC1)c1ccccc1 (stereo not drawn) | i
Cc1cccc(C(=O)N2CCCCCNC(=O)[C@@H]3CCCC[C@@H]32)c1 | i
Cc1cnc(C)c(-c2cc(O)c3c(c2)CN(C(=O)C2CCOC2)CCO3)n1 (stereo not drawn) | i
CC(C)C(C)NC(=O)C(NC(=O)c1ccccc1)C1CCN(C(=O)C2CCCC2)CC1 (stereo not drawn) | i
CCN(CC)C(=O)N1CCCC(Cc2ncc(C)n2Cc2ccc(F)cc2)C1 (stereo not drawn) | 3.55µM
COc1cc2c(c(OC)c1)C(c1cc(OC)c(OC)c(OC)c1)CC(=O)N2 (stereo not drawn) | i
CN1CCCCCCN(C(=O)Cc2cccnc2)[C@@H]2CCC[C@@H]2C1=O | i
CC1=C(C(=O)Nc2cc(Cl)ccc2C)C(c2ccccc2F)n2ncnc2N1 (stereo not drawn) | i
COc1cc(NC(=O)N2CCc3c(sc4c3CCCC4)C2c2ccccc2)cc(OC)c1OC (stereo not drawn) | i
SMILES | Pf Dd2 inh
Cc1ccc(C)c(-c2nc(Cn3c(=O)cc(-c4ccccc4)c4c(C)nn(C)c43)c(C)o2)c1 | i
Cn1cccc1C(=O)N1C[C@@H](CO)[C@H](c2ccccn2)C1 | i
CCC(=O)N1CCc2cc(S(=O)(=O)CCC(=O)N3CCN(c4cccc(C)c4C)CC3)ccc21 | i
CNC(=O)[C@@H]1CN(Cc2ccc(OCC(C)C)c(OC)c2)C[C@H]1CO | i
O=C(Nc1cccc(-c2nc3cc(Cl)ccc3o2)c1)c1cc([N+](=O)[O-])ccc1N1CCOCC1 | i
O=C(Cc1cccc(O)c1)N1CC(CNc2ccccc2)C2(C1)CN(c1ccccc1)C2 (stereo not drawn) | i
Cc1nn(-c2ccc(F)cc2)c(Oc2ccc(F)cc2F)c1CCC(=O)N1CCCC1 | i
Cc1cc(C)cc(Nc2ncnc3sc4c(c23)CCCC4)c1 | i
O=c1c2c(CO)c(-c3ccc(F)cc3)nn2ccn1Cc1ccc(Br)cc1 | 8.91µM
CCn1c(Cn2ccc3ccccc3c2=O)nnc1C1CC(N)C1 (stereo not drawn) | i
CC(C)CCN1CCC(O)(c2csc(CN3CCc4ccccc4C3)n2)CC1 | 13µM
CCCCn1c(SCC(=O)Nc2ccc(F)cc2)nc2c(sc3ccccc32)c1=O | i
Cc1cc(F)ccc1CC(=O)N1CC[C@H](N(C)C)[C@H](CCC(=O)O)C1 | i
CC(=O)Nc1ccc(-c2c(-c3ccccc3)ncn2Cc2ccnc(C)c2)cc1 | i
COc1ccc2c(c1)CCN=C2C[C@H]1CN(S(=O)(=O)C(C)C)CC[C@H]1CC(=O)O | i
O=C(c1ccccc1Cl)N1CCN(c2cc(-c3ccc(Cl)cc3)[nH]n2)CC1 | i
O=c1oc2c3c(ccc2c2ccccc12)OCN(Cc1ccccc1Cl)C3 | 5.6µM
Cc1cn2nc(C(=O)Nc3ccc(N(C)C)cc3)cc2c(N(C)Cc2ccccc2)n1 | 0.79µM
CCOc1ccc(NC(=O)Cn2cc(C(=O)c3ccc(OC)cc3)c(=O)c3cc4c(cc32)OCO4)cc1 | i
Cc1ncc2c(c1CNC(=O)Cc1ccsc1)CCN(C(=O)Cc1c(F)ccc(F)c1F)C2 | i
COc1ccc(NC(=O)/C=C\C(=O)N(c2ccc(C(C)C)cc2)C(C(=O)NCc2ccco2)c2ccc(C)cc2)cc1 (stereo not drawn) | 10µM
CNC1CCN(C(=O)CC2(Cc3ccccc3)C(=O)N(C)c3ccccc32)CC1 (stereo not drawn) | i
Cc1cc(C)c(NC(=O)Cn2c(=O)n(CC(=O)NCCc3ccccc3)c(=O)c3ccccc32)c(C)c1 | i
CC1(C)CN(Cc2cn(Cc3ccccc3)nc2-c2cc3ccccc3o2)CCO1 | 8.9µM
O=C(NC1CCN(c2cc(-c3ccc(F)cc3)[nH]n2)C1)c1cccc(F)c1 (stereo not drawn) | i
SMILES | Pf Dd2 inh
COc1cccc(C(=O)NC2CCN(c3cc(C(F)(F)F)nc(C)n3)CC2)c1OC | 11µM
Cn1cccc1CN1CCCC(COc2ccccc2C(=O)N2CCCCC2)C1 (stereo not drawn) | i
Cc1ccc(Cn2c(=O)n(Cc3ccccc3Cl)c(=O)c3ccccc32)cc1 | i
COc1cc(C2c3c(oc4ccc(C)cc4c3=O)C(=O)N2Cc2ccc(F)cc2)ccc1O (stereo not drawn) | i
COc1ccc(-c2noc(-c3cccn3CC(=O)N3CCN(c4ccccc4OC)CC3)n2)cc1F | i
CCOc1ccccc1CNC(=O)c1ccc2c(c1)N(Cc1ccc(C)cc1)CCS2 | i
CC(=O)Nc1cccc(-c2cc3c(ccn3Cc3ccncc3)c(N3CCOCC3)n2)c1 | i
CCOc1ccc2oc(=O)cc(CN3CCN(Cc4ccc(C)cc4)CC3)c2c1 | i
CC1=C(C(=O)Nc2ccccc2)C(c2ccc(F)cc2)n2nc(SCc3cc(C)ccc3C)nc2N1 (stereo not drawn) | i
CCCNC(=O)Cc1ccc(N(Cc2ccc(OC)cc2)C(=O)c2ccco2)cc1 | i
